Where “and” joins values, the source holds several entries; their conditions need not be identical. Identical values can stand only once. About 79,000 compounds went through this panel and 15% of them were active in at least one assay; those are over-represented in the sample as a whole. Unmarked numbers belong to inactive results. Calls of active or inactive are those of the source. Rule as the data show it: active = growth inhibition above about 70%; inactive = the rest.
Experiment: NCI Yeast Anticancer Drug Screen. Data for the mlh1 rad18 strain (AID 175)
Details: S. cerevisiae mlh1 rad18 strain growth inhibition, active compounds read high
Description: Growth inhibition of yeast strains with defined genetic alterations is measured as a screen for potential anti-cancer activity. Selected strains with alterations in DNA damage repair or cell cycle control were exposed to compounds and growth inhibition was measured relative to vehicle treated controls. The strain used in this assay is mlh1 rad18

[1] = at 5.0 µM (retest, dose inferred, filed as 0.5)
[2] = at 50.0 µM (retest, dose inferred, filed as 5.0)

SMILES	growth inhibition [1]	growth inhibition [2]	growth inhibition (at 50.0 µM)
Cc1cc(C)c(O)c(C)c1.[Hg]	98% (active)	98% (active)	99.5% (active)
Cc1ccc(C#CCN2CCCCC2)cn1	-138%	-87%	11.7%
CCOC(=O)C1CC12c1ccccc1-c1ccccc12 (configuration not stated)	-1%	41%	69.5%
CC1=C[n+]2cc(C)ccc2Sc2c1ccc1ccccc21	-1%	30%	79.5% (active)
CC(=O)[CH-]C(=O)c1ccccc1.CC(=O)[CH-]C(=O)c1ccccc1.C[C@]12CCC(=O)C=C1CC[C@@H]1C2CC[C@@]2(C)C1CC[C@@H]2[O-].C[C@]12CCC(=O)C=C1CC[C@@H]1C2CC[C@@]2(C)C1CC[C@@H]2[O-].Cl.[Ti+4] (some centres not stated)	47%	84% (active)	73.2% (active)
Sc1ccc(Cl)cc1	9%	64%	13.9% and 31.5%
C1CN([PH+](N2CC2)N2CC2)CCO1.C1CN([PH+](N2CC2)N2CC2)CCO1.[I][Pt][I]	1%	7%	6.4%
COC1C(C)OC(OC2CC(C)(O)Cc3cc4c(c(O)c32)C(=O)c2c(O)cc3c(c2C4=O)OC2OC3(C)C(O)C(N(C)C)C2O)C(OC)C1(C)OC (configuration not stated)	83% (active)	98% (active)	90% (active)
c1c(N2CCOCC2)ssc1=[N+]1CCOCC1	2%	9%	82.7% (active)
NNc1ccccc1Cl	82% (active)	97% (active)	88.2% (active)
O=[N+]([O-])c1ccccc1	6%	19%	39.2%
O=c1oc2ccccc2c(O)c1C1c2c(c3ccccc3oc2=O)Oc2c1c(=O)oc1ccccc21	10%	97% (active)	92% (active)
CCN1CCC(O)(c2ccc(Cl)c(Cl)c2)C(C(=O)c2ccc(Cl)c(Cl)c2)C1 (configuration not stated)	54%	99% (active)	99.6% (active)
O=C(O)c1ccc(NP(=O)(O)Oc2ccccc2)cc1 (tested in a mixture with another compound)	11%	16%	15.2%

Source: PubChem BioAssay (NCI)
